Our source for the binding signal values is PMC7862700, “An all-to-all approach to the identification of sequence-specific readers for epigenetic DNA modifications on cytosine”.

Common to all, as to assay: DAPPL (digital affinity profiling via proximity ligation, sequencing); 10 mM Tris-HCl pH 7.5, 50 mM NaCl, 1 mM DTT, 4% glycerol, room temperature, 30 min; GST-TFs on glutathione beads, 16-mer random dsDNA library, 0.1% formaldehyde crosslink after washing; high values mean tight binding
Conditions in all cases: protein: recombinant; tags: N-terminal GST; dsDNA, one strand shown

The target of one assay is T1, FLI1 (Homo sapiens, UniProt Q01543 1-452).
T1 sequence: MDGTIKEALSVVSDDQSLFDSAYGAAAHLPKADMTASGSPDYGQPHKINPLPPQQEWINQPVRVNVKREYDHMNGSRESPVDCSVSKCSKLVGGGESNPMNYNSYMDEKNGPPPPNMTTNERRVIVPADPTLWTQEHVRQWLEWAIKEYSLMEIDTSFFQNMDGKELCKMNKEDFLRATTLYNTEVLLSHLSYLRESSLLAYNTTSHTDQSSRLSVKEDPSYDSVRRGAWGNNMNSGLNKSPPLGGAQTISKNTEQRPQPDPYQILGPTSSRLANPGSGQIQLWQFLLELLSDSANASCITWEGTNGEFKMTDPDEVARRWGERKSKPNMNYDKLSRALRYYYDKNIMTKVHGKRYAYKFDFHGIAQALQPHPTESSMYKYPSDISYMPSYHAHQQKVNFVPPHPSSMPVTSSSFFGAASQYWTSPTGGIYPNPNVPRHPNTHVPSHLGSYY
The essentials: (§1)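 Each value of binding signal is a hexamer's read frequency for a factor divided by the same hexamer's frequency in the tag-only sample. Barcoded, bead-captured GST fusions of human transcription factors made in yeast were pooled with that sample and incubated with 200 nmole of a random double-stranded 16-mer DNA library in Tris/NaCl/DTT/glycerol buffer at room temperature for 30 min. Washing, 0.1% formaldehyde crosslinking, proximity ligation, PCR and Illumina NextSeq500 sequencing followed.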

In a further assay the target is T2, GABPA (Homo sapiens, UniProt Q06546 1-454).
T2 sequence: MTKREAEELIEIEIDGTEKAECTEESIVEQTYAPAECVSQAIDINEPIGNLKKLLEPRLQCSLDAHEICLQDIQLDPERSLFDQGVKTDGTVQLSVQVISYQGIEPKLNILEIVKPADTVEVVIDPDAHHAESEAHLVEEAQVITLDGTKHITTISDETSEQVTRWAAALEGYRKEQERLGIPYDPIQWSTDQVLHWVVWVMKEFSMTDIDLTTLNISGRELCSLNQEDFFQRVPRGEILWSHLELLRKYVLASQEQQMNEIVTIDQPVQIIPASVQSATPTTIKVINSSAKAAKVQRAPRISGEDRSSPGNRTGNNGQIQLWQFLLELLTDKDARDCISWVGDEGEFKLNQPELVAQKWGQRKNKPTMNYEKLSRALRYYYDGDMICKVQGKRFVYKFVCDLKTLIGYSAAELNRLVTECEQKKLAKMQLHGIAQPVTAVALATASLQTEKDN
An outline of the steps:
as §1

A further assay deals with ELF4 (Homo sapiens, UniProt Q99607 1-663). An outline of the steps:
as §1

The next assay deals with T3, ERF (Homo sapiens, UniProt P50548 1-548).
T3 sequence: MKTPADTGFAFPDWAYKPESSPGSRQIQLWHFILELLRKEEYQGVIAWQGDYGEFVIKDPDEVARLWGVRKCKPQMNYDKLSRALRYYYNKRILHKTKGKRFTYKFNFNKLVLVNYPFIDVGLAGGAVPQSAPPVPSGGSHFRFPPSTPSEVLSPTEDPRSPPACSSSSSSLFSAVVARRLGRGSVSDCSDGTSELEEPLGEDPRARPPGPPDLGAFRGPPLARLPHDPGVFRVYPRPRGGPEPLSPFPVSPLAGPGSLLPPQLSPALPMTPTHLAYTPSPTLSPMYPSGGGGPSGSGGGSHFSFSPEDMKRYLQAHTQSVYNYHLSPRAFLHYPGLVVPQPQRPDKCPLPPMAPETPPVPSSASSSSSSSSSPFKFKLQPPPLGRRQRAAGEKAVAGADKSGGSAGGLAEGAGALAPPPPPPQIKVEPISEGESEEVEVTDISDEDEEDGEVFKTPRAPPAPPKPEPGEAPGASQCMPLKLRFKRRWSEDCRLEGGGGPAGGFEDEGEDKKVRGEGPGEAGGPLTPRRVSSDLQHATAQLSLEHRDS
The essentials:
as §1

Another assay has as its target T4, ETV7 (Homo sapiens, UniProt Q9Y603 1-341).
T4 sequence: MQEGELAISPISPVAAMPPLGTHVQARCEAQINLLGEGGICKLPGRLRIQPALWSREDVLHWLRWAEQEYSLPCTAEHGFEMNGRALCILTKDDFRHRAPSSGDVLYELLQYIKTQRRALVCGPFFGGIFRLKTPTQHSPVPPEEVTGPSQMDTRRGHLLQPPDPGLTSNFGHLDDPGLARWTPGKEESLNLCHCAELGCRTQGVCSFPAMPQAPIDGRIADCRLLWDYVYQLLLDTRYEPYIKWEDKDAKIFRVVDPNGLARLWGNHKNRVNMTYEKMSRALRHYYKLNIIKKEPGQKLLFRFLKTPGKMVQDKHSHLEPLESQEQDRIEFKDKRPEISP
An outline of the steps: as §1

In a further assay the target is T5, ETV3 (Homo sapiens, UniProt P41162-2 1-143).
T5 sequence: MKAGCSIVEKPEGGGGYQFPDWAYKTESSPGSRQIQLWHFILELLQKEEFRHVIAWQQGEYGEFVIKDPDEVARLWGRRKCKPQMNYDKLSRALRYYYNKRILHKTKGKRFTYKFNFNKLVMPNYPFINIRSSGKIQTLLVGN
The essentials:
as §1

The target of a further assay is ETV6 (Homo sapiens, UniProt P41212 1-452). An outline of the steps:
as §1

For another assay, the target named is T6, ELK1 (Homo sapiens, UniProt P19419 1-428).
T6 sequence: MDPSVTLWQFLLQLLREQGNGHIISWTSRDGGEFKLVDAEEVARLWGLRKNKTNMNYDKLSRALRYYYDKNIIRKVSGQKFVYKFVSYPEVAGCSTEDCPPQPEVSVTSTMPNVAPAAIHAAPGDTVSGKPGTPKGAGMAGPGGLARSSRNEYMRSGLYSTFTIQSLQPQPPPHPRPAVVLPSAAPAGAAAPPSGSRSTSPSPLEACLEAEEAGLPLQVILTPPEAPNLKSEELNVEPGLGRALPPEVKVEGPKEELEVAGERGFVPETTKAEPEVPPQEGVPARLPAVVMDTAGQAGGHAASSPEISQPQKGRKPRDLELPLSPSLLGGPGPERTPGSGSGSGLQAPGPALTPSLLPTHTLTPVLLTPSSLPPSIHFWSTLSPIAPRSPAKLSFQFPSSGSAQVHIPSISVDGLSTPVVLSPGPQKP
An outline of the steps:
as §1

In another assay the target is T7, ERG (Homo sapiens, UniProt P11308 1-479).
T7 sequence: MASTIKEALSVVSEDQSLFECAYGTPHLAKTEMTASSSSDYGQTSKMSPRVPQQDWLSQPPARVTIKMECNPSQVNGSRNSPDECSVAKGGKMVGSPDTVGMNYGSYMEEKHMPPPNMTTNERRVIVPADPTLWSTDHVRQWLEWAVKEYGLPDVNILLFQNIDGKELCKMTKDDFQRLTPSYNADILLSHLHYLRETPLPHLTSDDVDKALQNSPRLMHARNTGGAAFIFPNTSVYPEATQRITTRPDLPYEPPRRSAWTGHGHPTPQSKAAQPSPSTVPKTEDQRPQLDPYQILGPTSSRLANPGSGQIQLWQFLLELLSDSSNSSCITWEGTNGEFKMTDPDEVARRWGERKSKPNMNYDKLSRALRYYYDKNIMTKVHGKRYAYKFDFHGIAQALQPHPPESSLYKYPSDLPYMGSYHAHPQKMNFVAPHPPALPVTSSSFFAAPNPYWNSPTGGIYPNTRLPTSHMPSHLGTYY
The essentials: as §1

For another assay, the target named is ELF1 (Homo sapiens, UniProt P32519 1-619). An outline of the steps:
as §1

In the next assay the target is T8, EHF (Homo sapiens, UniProt Q9NZC4 1-300).
T8 sequence: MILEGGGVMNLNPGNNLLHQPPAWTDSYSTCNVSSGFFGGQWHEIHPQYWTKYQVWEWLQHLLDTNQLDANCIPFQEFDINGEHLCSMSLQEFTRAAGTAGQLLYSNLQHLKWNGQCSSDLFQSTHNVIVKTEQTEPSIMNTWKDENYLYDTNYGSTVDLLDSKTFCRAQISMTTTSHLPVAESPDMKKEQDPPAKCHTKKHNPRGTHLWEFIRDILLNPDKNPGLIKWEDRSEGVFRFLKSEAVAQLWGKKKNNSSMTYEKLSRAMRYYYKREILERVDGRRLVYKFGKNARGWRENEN
The essentials:
as §1

The next assay concerns the target T9, ELK3 (Homo sapiens, UniProt P41970 1-407).
T9 sequence: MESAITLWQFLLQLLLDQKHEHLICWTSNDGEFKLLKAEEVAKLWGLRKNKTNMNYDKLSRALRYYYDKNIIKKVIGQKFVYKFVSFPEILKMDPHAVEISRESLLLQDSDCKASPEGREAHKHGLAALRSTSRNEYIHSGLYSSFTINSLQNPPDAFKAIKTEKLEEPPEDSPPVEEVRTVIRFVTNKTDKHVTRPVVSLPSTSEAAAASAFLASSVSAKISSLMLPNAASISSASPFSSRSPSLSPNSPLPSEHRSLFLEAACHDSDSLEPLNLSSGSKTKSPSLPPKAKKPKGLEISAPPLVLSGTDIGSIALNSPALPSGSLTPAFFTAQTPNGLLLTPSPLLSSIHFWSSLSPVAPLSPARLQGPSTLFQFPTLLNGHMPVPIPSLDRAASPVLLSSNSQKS
The essentials: as §1

For the next assay, the target named is T10, ETV2 (Homo sapiens, UniProt O00321 1-342).
T10 sequence: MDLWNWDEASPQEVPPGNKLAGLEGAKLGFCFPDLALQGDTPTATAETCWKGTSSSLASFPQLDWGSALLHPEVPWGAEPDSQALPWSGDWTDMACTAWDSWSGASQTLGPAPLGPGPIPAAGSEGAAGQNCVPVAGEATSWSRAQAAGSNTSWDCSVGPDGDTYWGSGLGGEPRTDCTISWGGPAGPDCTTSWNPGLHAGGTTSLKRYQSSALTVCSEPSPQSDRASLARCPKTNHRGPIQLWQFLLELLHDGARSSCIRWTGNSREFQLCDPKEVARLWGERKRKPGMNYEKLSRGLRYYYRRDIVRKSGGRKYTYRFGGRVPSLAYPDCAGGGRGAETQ
The essentials:
as §1

In a further assay the target is T11, ETV3L (Homo sapiens, UniProt Q6ZN32 1-361).
T11 sequence: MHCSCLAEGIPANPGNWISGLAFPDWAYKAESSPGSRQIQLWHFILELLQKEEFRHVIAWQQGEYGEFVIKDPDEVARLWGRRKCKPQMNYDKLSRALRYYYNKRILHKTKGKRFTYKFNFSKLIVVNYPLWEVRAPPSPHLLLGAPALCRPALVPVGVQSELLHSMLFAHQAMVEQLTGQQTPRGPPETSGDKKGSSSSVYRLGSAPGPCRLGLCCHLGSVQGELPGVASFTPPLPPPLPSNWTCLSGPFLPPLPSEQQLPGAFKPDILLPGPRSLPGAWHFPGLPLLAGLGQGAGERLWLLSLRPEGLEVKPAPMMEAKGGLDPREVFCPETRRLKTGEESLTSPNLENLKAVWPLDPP
An outline of the steps: as §1

Sequence of ETV6 (P41212 whole entry): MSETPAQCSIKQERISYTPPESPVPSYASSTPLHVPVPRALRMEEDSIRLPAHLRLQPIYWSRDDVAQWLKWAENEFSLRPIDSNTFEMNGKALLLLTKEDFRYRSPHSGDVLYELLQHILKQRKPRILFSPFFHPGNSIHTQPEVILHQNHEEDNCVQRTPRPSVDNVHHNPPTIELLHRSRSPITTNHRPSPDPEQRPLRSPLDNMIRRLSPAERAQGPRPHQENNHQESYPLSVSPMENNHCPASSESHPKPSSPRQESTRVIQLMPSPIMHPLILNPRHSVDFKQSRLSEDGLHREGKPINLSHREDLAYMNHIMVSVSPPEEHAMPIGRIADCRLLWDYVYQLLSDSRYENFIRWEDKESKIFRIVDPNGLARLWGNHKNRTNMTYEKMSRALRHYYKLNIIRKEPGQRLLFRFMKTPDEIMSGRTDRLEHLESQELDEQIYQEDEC
Sequence of ELF4 (Q99607 whole entry): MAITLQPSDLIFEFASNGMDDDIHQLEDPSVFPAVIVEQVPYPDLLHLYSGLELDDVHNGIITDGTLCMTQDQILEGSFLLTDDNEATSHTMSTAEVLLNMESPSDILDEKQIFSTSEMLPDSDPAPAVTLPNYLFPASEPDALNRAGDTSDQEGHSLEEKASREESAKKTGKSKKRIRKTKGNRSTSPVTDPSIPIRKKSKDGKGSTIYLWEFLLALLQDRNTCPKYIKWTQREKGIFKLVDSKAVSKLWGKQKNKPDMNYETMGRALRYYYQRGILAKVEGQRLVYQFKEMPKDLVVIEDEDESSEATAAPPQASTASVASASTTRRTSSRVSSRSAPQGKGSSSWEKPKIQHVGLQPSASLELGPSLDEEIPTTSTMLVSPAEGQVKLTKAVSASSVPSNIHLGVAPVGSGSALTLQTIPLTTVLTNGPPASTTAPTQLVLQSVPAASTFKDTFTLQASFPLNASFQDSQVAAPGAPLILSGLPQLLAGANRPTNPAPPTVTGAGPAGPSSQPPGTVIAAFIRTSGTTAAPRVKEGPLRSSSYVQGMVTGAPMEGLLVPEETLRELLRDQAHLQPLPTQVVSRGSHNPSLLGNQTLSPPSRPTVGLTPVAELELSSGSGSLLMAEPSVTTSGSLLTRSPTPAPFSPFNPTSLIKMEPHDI
Sequence of ELF1 (P32519 whole entry): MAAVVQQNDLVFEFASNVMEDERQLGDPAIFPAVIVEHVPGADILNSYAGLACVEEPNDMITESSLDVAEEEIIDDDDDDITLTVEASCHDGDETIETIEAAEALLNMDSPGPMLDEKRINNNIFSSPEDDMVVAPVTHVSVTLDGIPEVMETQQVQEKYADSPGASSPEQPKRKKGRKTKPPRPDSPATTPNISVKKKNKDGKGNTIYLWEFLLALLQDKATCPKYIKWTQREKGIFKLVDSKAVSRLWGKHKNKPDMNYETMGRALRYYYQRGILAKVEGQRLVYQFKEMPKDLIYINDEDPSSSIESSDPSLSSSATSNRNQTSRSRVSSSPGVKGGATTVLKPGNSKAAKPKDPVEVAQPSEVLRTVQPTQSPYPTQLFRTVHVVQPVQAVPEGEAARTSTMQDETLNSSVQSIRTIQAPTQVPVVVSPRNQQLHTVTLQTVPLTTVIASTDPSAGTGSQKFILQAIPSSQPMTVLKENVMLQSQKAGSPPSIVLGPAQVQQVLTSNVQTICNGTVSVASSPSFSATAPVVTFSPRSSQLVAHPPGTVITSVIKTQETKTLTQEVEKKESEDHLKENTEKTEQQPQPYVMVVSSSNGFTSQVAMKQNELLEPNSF

ACCGTT: the binding signal with FLI1 was 1.03 fold enrichment (6-mer frequency, TF over GST control); in the assay with GABPA it was 1.02 fold enrichment (6-mer frequency, TF over GST control); with ELF4, 1 fold enrichment (6-mer frequency, TF over GST control); with ERF, 1.05 fold enrichment (6-mer frequency, TF over GST control); with ETV7, 1.08 fold enrichment (6-mer frequency, TF over GST control); in the assay with ETV3 it was 1.01 fold enrichment (6-mer frequency, TF over GST control). Moreover, the binding signal in the assay with ETV6 is 1 fold enrichment (6-mer frequency, TF over GST control).
CCATGG: the binding signal was 1.08 fold enrichment (6-mer frequency, TF over GST control) with FLI1; 1.05 fold enrichment (6-mer frequency, TF over GST control) with ELK1; 1.08 fold enrichment (6-mer frequency, TF over GST control) with ERG; 1 fold enrichment (6-mer frequency, TF over GST control) in the assay with ELF1; 1.06 fold enrichment (6-mer frequency, TF over GST control) in the assay with EHF; 1.06 fold enrichment (6-mer frequency, TF over GST control) with ELK3. The binding signal with ELF4 is 1.06 fold enrichment (6-mer frequency, TF over GST control); with ETV2 it was 1.05 fold enrichment (6-mer frequency, TF over GST control); in the assay with ETV3L it was 1.02 fold enrichment (6-mer frequency, TF over GST control); with ETV6 it was 1.03 fold enrichment (6-mer frequency, TF over GST control).
